uPA surface inh: inhibitors of cell surface uPA generation. cell surface uPA generation assay, qHTS. Potency, µM (highest dose often 38.3 µM), usual class: inhibitors. 0.31% of 330,000 active. AID 540303; active = well fitted inhibition curve with a large enough effect; inconclusive = small, poorly fitted or top-dose-only effect; inactive = no such curve, though single readings can be large or run the other way; tested in mouse RAW 264.7 cells; note: nearly all actives have a fitted effect of over 55% in size
Giardia killer: kills Giardia lamblia; Giardia lamblia trophozoite viability; activity change, % at 7.66 µM, hits read low; 0.15% of 340,000 active; AID 540267; in the data active = activity change below about -80%; inconclusive = between about -30% and that limit;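 note: parasites exposed to compound for two days anaerobically before the ATP read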
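Trophozoite viability was measured as ATP-dependent luminescence, read 15-30 min after reagent addition. Before that, parasites at 100 cells/well were exposed to compounds for 48 h, anaerobically, at 37 deg C.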
SW480 rerep: DNA re-replication induction in SW480 cells; 1.8% of 340,000 active; SW480 DNA re-replication, Hoechst DNA content imaging, 48 h; Potency, µM (titrated, usually from 46.1 µM), most hits filed as activators; note: nearly all actives have a fitted effect of over 55% in size
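Quantitative HTS format with DMSO vehicle controls; 48 hr drug incubation at 37 C, then 40 min Hoechst staining and scanning imager measurement at 405 nm excitation.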
MCF10A rereplic: induces DNA re-replication in MCF 10a normal breast cells; 2.9% of 350,000 active; Potency, µM (highest dose often 46.1 µM), hits mostly activators; MCF 10A DNA re-replication, Hoechst nuclear intensity, 48 h; note: nearly all actives have a fitted effect of over 50% in size
A number is an active result; . = inactive; ? = inconclusive; / = no result shown. A selection: hits, their analogues and other compounds. The true share with any hit is near 4.3%. Unless noted, calls come from the whole dose curve; as a rule, active = well fitted activation curve with a large enough effect; inconclusive = small, poorly fitted or top-dose-only effect; inactive = no such curve, though single readings can be large or run the other way.

SMILES | uPA surface inh | Giardia killer | SW480 rerep | MCF10A rereplic
COc1ccc(NC(=O)c2ccccc2)c([N+](=O)[O-])c1 | . | . | ? | ?
COc1ccc(-c2ccc(C#N)c(SCC(=O)OCc3ccccc3)n2)cc1OC | . | . | ? | 9.2µM
Cn1cncc1C#Cc1c(-c2ccc(S(C)(=O)=O)cc2)sc2ccccc12 | . | . | 0.73µM | ?
CN(C)c1ccc(C(=O)c2ccc(N(C)C)c3ccccc23)cc1 | . | . | 0.41µM | 0.21µM
Cc1[nH]c(=O)n(C(C)C)c(=O)c1Br | . | . | . | .
CC(C)(C)N=C1NN=C(c2ccc(Cl)cc2)CS1 | ? | . | . | .
CCN(C(=O)CSc1nnc(-c2ccccc2OC)n1N)c1c(N)n(Cc2ccccc2)c(=O)[nH]c1=O | . | . | . | .
CC(=O)CCC(=O)O | / | / | . | .
CN(Cc1cn(C)nc1-c1ccc(Oc2ccccc2)cc1)Cc1cnc2ccccn12 | . | . | . | 23.1µM
COc1cc(/C=C2\SC(=Nc3ccc(O)cc3)NC2=O)cc(OC)c1O | . | . | ? | ?
CCOC(=O)c1[nH]c(C)c(C(=O)Nc2ccc(C)c(C)c2)c1C | ? | . | ? | .
C/C(=N\NC(=O)c1ccc(N2CCCC2=O)cc1)c1ccccc1 | . | . | . | .
CNC(=O)c1ccc(-c2sc3nc(N4CCOCC4)c4c(c3c2N)CC(C)(C)OC4)o1 | . | . | ? | 2.9µM
COc1cc(-c2nccc3cc4c(cc23)OCO4)cc(OC)c1OC | . | . | 5.8µM | 15µM
COc1ccc(-c2[nH]c(-c3cc(OC)c4c(c3)OCO4)nc2-c2ccccc2)cc1 | . | . | . | 13µM
Oc1c(C(c2ccccn2)N2CCCCC2)cc(Cl)c2cccnc12 (stereo unspecified) | ? | . | ? | 21µM
C/C(=N\NC(=O)c1ccccn1)c1ccc(Cl)cc1 | . | . | . | .
CCCc1cc2c(=O)c(-c3nc4ccccc4s3)c(COCC(=O)O)oc2cc1O | . | . | ? | 23µM
Cc1nc2c(sc3nc(N4CCOCC4)c4c(c32)CC(C)(C)OC4)c(-c2ccccc2)c1C(=O)O | . | . | 21µM | 2.9µM
COc1ccc(OC)c(CCNC(=O)CSc2ccsc2[N+](=O)[O-])c1 | ? | ? | . | .
C=C(C)COc1ccc(-c2nc(N)ncc2-c2ccc(Br)cc2)c(O)c1 | . | . | ? | 23µM
COc1ccc(CNC(=O)CCSc2nc(-c3ccc4c(c3)OCO4)cc(C(F)(F)F)n2)cc1 | . | . | ? | 20.6µM
COc1ccc(C2=NN(C3=NN=C(N)Cc4ncnn43)C(O)(C(F)(F)F)C2)cc1 (stereo unspecified) | . | . | . | 0.58µM
CC(C)CCn1c(-c2nonc2N)nc2ccccc21 | . | . | ? | 16.4µM
O=C(CN1C(=O)S/C(=C\c2ccc(Cl)cc2)C1=O)NC1C=CS(=O)(=O)C1 (stereo unspecified) | . | . | 23µM | ?
SMILES | uPA surface inh | Giardia killer | SW480 rerep | MCF10A rereplic
O=C(CCC(=O)Nc1ccc(F)cc1)N/N=C/c1ccc(O)cc1O | . | . | 9.2µM | .
CS(=O)(=O)c1ccc(C(=O)OCC(=O)NCc2cccs2)cc1[N+](=O)[O-] | . | . | 9.2µM | 4.1µM
COc1cc(NC(=O)COc2ccc(Cl)cc2)ccc1-c1cc2ccccc2oc1=O | . | . | ? | 7.3µM
O=c1cc(O)c(-c2ccc(Cl)cc2)c(Cl)[nH]1 | . | . | . | .
C=C1C(=O)O[C@@H]2[C@@H]1CC/C(C)=C\CC[C@@]1(C)O[C@H]21 | / | / | . | 11.9µM
C=CC(n1cncn1)C(O)(c1ccccc1)c1ccccc1 (stereo unspecified) | . | . | . | .
Cc1[nH]nc(SCC(=O)NCc2ccccc2)c1[N+](=O)[O-] | . | . | . | .
CN1CC=C2C(C#N)=C(N)C(C#N)(C#N)[C@H](c3ccoc3)[C@H]2C1 | . | . | . | .
CC(=O)Nc1ccc(Nc2nc(Nc3ccc(Cl)cc3)nc(N3CCOCC3)n2)cc1 | / | . | / | /
Brc1cc(Br)c2nc(-c3ccc(N4CCOCC4)cc3)ccc2c1 | . | . | 8.2µM | 9.2µM
COc1cc2oc3ccc(C#Cc4ccccn4)cc3c(=O)c2cc1OC | . | . | ? | 21µM
O=C(N/N=C/c1c[nH]c2ccccc12)c1cc(-c2ccccc2)n[nH]1 | . | . | . | .
NC(Cc1ccccc1)C(O)c1ccco1 (stereo unspecified) | / | . | / | /
Cc1ccc(C(C)C)c(OC/C(O)=C(\C#N)c2nc3ccccc3[nH]2)c1 | . | . | ? | 16µM
O=[N+]([O-])c1ccc(Cl)c(S(=O)(=O)/N=C(/Sc2ccc(Br)cc2)c2ccccc2)c1 | / | . | / | /
CCCn1c(NC(=O)c2ccccc2)nc2ccccc21 | . | . | . | .
S=c1[nH]nc(-c2cc(-c3ccccc3)n[nH]2)n1/N=C/c1ccc(Cl)cc1 | . | . | . | ?
CCOc1ccc(S(=O)(=O)N2CCN=C2c2ccccc2)cc1 | . | . | 7.3µM | 21µM
Cc1ccc(C2N=C(N)Nc3nc4ccccc4n32)cc1 (stereo unspecified) | . | . | . | .
CCCCCCC(C)NC(=S)Nc1cc(S(=O)(=O)N(C)C)ccc1C (stereo unspecified) | . | . | ? | 18µM
Cc1ccc(/C=C/C(=O)CCC(=O)O)cc1 | . | . | . | .
Cc1ccsc1/C=N/NC(=O)CC(=O)NCC(C)C | . | . | . | .
O=C(Cc1ccc(Cl)cc1)NN1C(=O)c2ccccc2C1=O | . | . | . | .
COc1cc(C(=O)N/N=C/c2ccc(OC(=O)c3ccccc3)c(OC)c2)ccc1O | . | . | 21µM | .
O=c1[nH]c(=O)c2[nH]c(=S)[nH]c2[nH]1 | . | . | . | .
CCCn1c(NC(=O)c2cccc(S(=O)(=O)N3CCCC3)c2)nc2ccccc21 | . | . | ? | 18.4µM
Cc1csc(NC(=O)c2cc3c(s2)-c2ccccc2OC3)n1 | . | . | . | 14.6µM
O=C1NC(=O)[C@@]2(CCOc3ccc(F)cc32)N1 | / | / | . | .
COc1ccc(C[C@H](N)C(=O)N[C@H]2[C@@H](O)[C@H](n3cnc4c(N(C)C)ncnc43)O[C@@H]2CO)cc1 | 1µM | . | ? | ?
COc1ccc2nc(Nc3nc(CSc4nc5ccccc5[nH]4)cc(=O)[nH]3)nc(C)c2c1 | . | . | ? | 3.7µM

Bioassay records deposited in PubChem BioAssay by National Center for Advancing Translational Sciences (NCATS).
